The record followed here is PubChem BioAssay (NCATS).

Values without a mark were called inactive. Inconclusive results are not listed. The source made the active and inactive calls. Calls follow the shape of the dose curve; as a rule, active = well fitted curve in the direction sought with a large enough effect; inconclusive = small, poorly fitted or top-dose-only effect, or another doubt; inactive = no such curve, though single readings can be large; an effect the other way counts as inactive or inconclusive.

Test [1] has as its system Zika virus NS2B-NS3 protease (linked construct). Description: Primary screen NINDS Rhodamine qHTS for Zika virus inhibitors (AID 1347160). Also: % is scaled to controls: 0 for no effect and ±100 for the full control effect; nearly all actives have a fitted effect of over 55% in size. Put shortly:
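Percent inhibition, normalized to uninhibited and enzyme-free controls, is fitted to a 4-parameter Hill equation. Fluorescence change comes from a 15-min cleavage of 1.5 microM bis-peptide Rhodamine110 substrate by 25 nM linked NS2B-NS3 at room temperature.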
On the technique in general: Quantitative high-throughput screening tests each substance at several concentrations.

The target in test [2] is Calcium and integrin-binding protein 1 (Homo sapiens) (UniProt Q99828). Description: Primary qHTS for Identification of Calcium Integrin Binding Protein 1 (CIB1) Competitor (AID 1508620).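 Also: GST tagged CIB1 binding a fluorescein labelled alphaIIb integrin peptide tracer; top concentration of the series differs between compounds; % is scaled to controls: 0 for no effect and ±100 for the full control effect.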 Put shortly: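 CIB1-GST (1 uM final) and compound incubated 15 min at room temperature before adding FITC-alphaIIb peptide tracer (100 nM final). Competition for binding read by fluorescence polarization (ex 480, em 540) after another 15 min at room temperature.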

The target in test [3] is Glutathione peroxidase 1 (Homo sapiens) (UniProt P07203). As to the kind of experiment: Primary qHTS Assay for Inhibitors of Recombinant Selenoprotein Glutathione Peroxidase 1 (GPX1) (AID 1845191). Also: nearly all actives have a fitted effect of over 65% in size. In short, it runs like this:
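10 nM GPX1 + cpd, 30 min RT; start w/ 1 mM GSH, 0.5 mM cumene hydroperoxide, 0.5 mM NADPH, 100 nM GR, 0.01% BSA; buffer 50 mM Tris-HCl pH 7.5, 2 mM EDTA, 150 mM NaCl; Fl 340/450, 0 & 15 min.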

The target in test [4] is Phospholipid hydroperoxide glutathione peroxidase GPX4 (Homo sapiens) (UniProt P36969). As to the kind of experiment: Primary qHTS Assay for Inhibitors of Recombinant Selenoprotein Glutathione Peroxidase 4 (GPX4) (AID 1845192). Also: nearly all actives have a fitted effect of over 65% in size. Put shortly:
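NADPH consumption, followed by fluorescence at 340/450 nm between 0 and 15 min, reports GPX4 activity via coupled glutathione reductase (100 nM). Enzyme 200 nM was pre-exposed to compound 30 min; 0.5 mM cumene hydroperoxide and 1 mM GSH served as substrates.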

The target in test [5] is Luciferin 4-monooxygenase (Photinus pyralis) (UniProt P08659). As to the kind of experiment: Primary firefly luciferase (FLuc) qHTS assay for identification of artifact compounds. (AID 1845220). Also: nearly all actives have a fitted effect of over 60% in size. The conditions noted are these: outcome: dose series up to 54.1 µM unless noted. Put shortly:
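Compounds sat 15 min at room temperature with 10 uM luciferin and 10 uM ATP (pH 7.6 Tris acetate). Firefly luciferase (10 nM final) was then added, and luminescence was read 5 min later. Data normalized to no-enzyme and DMSO controls were Hill-fitted.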

The test system of test [6] is Nanoluciferase (engineered Oplophorus gracilirostris luciferase). Description: Primary Nanoluciferase (NLuc) qHTS assay for identification of artifact compounds. (AID 1845222).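 Also: 0% = DMSO and -100% = no enzyme.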 Put shortly: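 Luminescence from secreted NLuc (filtered, 1:55-diluted S16 cell medium) read 5 min after Nano-Glo substrate; compounds preincubated 15 min, RT. Hill fits of inhibition normalized to DMSO and no-enzyme.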

Test [7] has as its system CRL-7250. Description: Cytotoxic Profiling of Annotated Libraries Using Quantitative High-Throughput Screening (AID 1296008). Also: nearly all actives have a fitted effect of over 60% in size. Also: potency is read from the fitted curve at half-maximal effect. As to max response: % is scaled to controls: 0 for no effect and ±100 for the full control effect. Particulars: Five cell lines viability, CellTiter-Glo ATP luminescence, 48-72 h; max response: hits give low values. In short, it runs like this:
(§1)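 Cytotoxicity was measured as CellTiter-Glo ATP luminescence, read after 10 min at room temperature. Compound treatment of the cells lasted 48 or 72 hr at 37 degrees Celsius in a qHTS format.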
(ATP-based viability assays read luminescence as a measure of living cells.)

The subject of test [8] is HEK293. Described as above. The conditions noted are these: Five cell lines viability, CellTiter-Glo ATP luminescence, 48-72 h; max response: hits give low values. In short, it runs like this: as §1
The subject of test [9] is HaCat. The description is as above. The conditions noted are these: Five cell lines viability, CellTiter-Glo ATP luminescence, 48-72 h; max response: hits give low values. Put shortly:
as §1

The subject of test [10] is NIH3T3. The description is as above. Particulars: Five cell lines viability, CellTiter-Glo ATP luminescence, 48-72 h; max response: hits give low values. In short, it runs like this:
as §1

Test [11] relates to C33A. As to the kind of experiment: Primary qHTS to identify gynecologic anti-cancer compounds using libraries of approved drugs and bioactive compounds (AID 1345084). Also: nearly all actives have a fitted effect of over 55% in size. Also: potency is read from the fitted curve at half-maximal effect. The conditions noted are these: Gynecologic cancer cell panel viability, ATPlite luminescence, 48 h; series mostly up to 57.5 µM. Put shortly:
(§2)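 Cell viability after 48 h drug treatment, ATPlite luminescence readout; five doses.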

Test [12] relates to CASKI. Described as above. The conditions noted are these: Gynecologic cancer cell panel viability, ATPlite luminescence, 48 h; series mostly up to 57.5 µM. Put shortly:
as §2

For test [13], the system named is Es-2. Described as above. Particulars: Gynecologic cancer cell panel viability, ATPlite luminescence, 48 h; series mostly up to 57.5 µM. Put shortly:
as §2

The subject of test [14] is Hek293T. The test is described as above. The conditions noted are these: Gynecologic cancer cell panel viability, ATPlite luminescence, 48 h, control line for the selectivity index; series mostly up to 57.5 µM. Put shortly:
as §2

Test [15] relates to JEG-3. The test is described as above. The conditions noted are these: Gynecologic cancer cell panel viability, ATPlite luminescence, 48 h; series mostly up to 57.5 µM. In short, it runs like this:
as §2

Test [16] has as its system OV90. Described as above. The conditions noted are these: Gynecologic cancer cell panel viability, ATPlite luminescence, 48 h; series mostly up to 57.5 µM. Put shortly: as §2
In test [17] the test system is PA-1. The description is as above. The conditions noted are these: Gynecologic cancer cell panel viability, ATPlite luminescence, 48 h; series mostly up to 57.5 µM. In short, it runs like this:
as §2

For test [18], the system named is Tov-21-G. The description is as above. The conditions noted are these: Gynecologic cancer cell panel viability, ATPlite luminescence, 48 h; series mostly up to 57.5 µM. In short, it runs like this:
as §2

For test [19], the system named is Tov112D. The description is as above. Particulars: Gynecologic cancer cell panel viability, ATPlite luminescence, 48 h; series mostly up to 57.5 µM. In short, it runs like this:
as §2

Test [20] can be described thus: Primary qHTS for inhibitors of nuclear receptor binding SET domain protein 2 (NSD2) in an isogenic RCH-ACV NSD2 p.E1099K mutant (9B) (AID 1645876). Also: nearly all actives have a fitted effect of over 70% in size. Also: potency is read from the fitted curve at half-maximal effect.

Calcium and integrin-binding protein 1 (Homo sapiens), sequence (Q99828 whole entry, looked up): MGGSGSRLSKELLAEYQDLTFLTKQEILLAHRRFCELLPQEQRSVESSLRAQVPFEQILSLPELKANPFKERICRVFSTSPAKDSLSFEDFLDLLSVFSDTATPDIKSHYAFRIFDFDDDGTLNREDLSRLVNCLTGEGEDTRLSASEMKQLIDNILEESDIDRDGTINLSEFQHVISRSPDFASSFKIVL
Phospholipid hydroperoxide glutathione peroxidase GPX4 (Homo sapiens), sequence (P36969 whole entry, looked up): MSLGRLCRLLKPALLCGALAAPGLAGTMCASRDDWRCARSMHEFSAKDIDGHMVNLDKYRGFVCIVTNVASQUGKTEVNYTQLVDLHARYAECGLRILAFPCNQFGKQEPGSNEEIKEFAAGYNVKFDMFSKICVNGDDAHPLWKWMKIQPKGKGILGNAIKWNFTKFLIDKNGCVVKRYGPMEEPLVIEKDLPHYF
Glutathione peroxidase 1 (Homo sapiens), sequence (P07203 whole entry, looked up): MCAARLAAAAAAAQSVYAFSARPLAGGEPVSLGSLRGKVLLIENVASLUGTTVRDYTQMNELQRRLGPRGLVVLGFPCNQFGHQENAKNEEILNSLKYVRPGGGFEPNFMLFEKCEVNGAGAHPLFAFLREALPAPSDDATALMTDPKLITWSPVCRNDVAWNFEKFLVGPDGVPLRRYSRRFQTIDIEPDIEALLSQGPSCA

For `CC(=O)O[C@H]1CC[C@@]2(CI)C(=CC[C@@H]3[C@@H]2CC[C@]2(C)C(=O)CC[C@@H]32)C1`, the Potency result in test [1], in test [2], in test [3], in test [4], in [6] and in [11] was “inactive” each time. Further, the Potency entry in [12], in [13], in test [14], in test [15], in [16] and in [17] was “inactive” in each case. The Potency result in test [18] and in [19] was “inactive” in each case. Besides, the compound was called inactive in test [5], in [7] and in test [9]. In addition, the max response in [8] is -18.2%; in [10] it was 0.959%.
As for `CC(C)(C)[C@]1(O)C[C@@H]2OC(=O)C[C@@]23C(=O)O[C@@H]2OC(=O)[C@@H](O)[C@]213`, the Potency entry in [1], in [2], in [20], in test [3], in [4] and in test [6] was “inactive” throughout. For the same compound, the Potency entry in test [11], in [12], in [13], in test [14], in test [15] and in test [16] was “inactive” in each case. The Potency result in test [17], in test [18] and in test [19] was “inactive” each time. Moreover, the call in [5] was inactive. Further, the max response in [7] was 1.12%; in test [8], 1.81%; in test [9], -5.58%; in test [10], 3.76%.
Consider `C=C1[C@@H](C)[C@H]2[C@H](Cc3ccccc3)NC(=O)[C@]23[C@H](OC(C)=O)/C=C/[C@](C)(O)C(=O)[C@@H](C)C/C=C/[C@H]3[C@@H]1O`, for which the Potency result in test [1], in test [2], in test [3], in test [4], in [6] and in test [11] was “inactive” each time. In addition, the Potency entry in test [12], in test [14], in test [15] and in test [19] was “inactive” each time. Moreover, the Potency in [20] is 728 nM (active); in test [7], 259 nM (active); in test [8] it was 731 nM (active); in test [9], 23100 nM (active); in test [16], 1260 nM (active); in test [17], 1780 nM (active). The result in test [5] was inactive.
Consider `C[C@@]1(CO)[C@H](O)CC[C@@]2(C)[C@H]1CC[C@H]1C[C@@H]3C[C@@]12CC[C@]3(O)CO`, for which the Potency entry in [2], in test [3], in test [4], in test [6], in test [11] and in test [12] was “inactive” each time. For the same compound, the Potency entry in test [14], in test [15] and in test [18] was “inactive” in each case. Also, the Potency is 3190 nM (active) in [20], 2550 nM (active) in test [8], 9040 nM (active) in test [9] and 6400 nM (active) in test [10]. Also, in test [5], the result was inactive. Besides, in test [7], the max response is -2.86%.
With `CCCCN1[C@@H]2CC[C@H]1CC(OC(c1ccc(F)cc1)c1ccc(F)cc1)C2` (some centres not stated), the Potency result in test [1], in [2], in test [3], in test [4], in test [6] and in test [15] was “inactive” in each case. For the same compound, the Potency result in test [18] was “inactive”. Besides, the Potency in [20] was 12900 nM (active); in test [8] it was 23100 nM (active); in test [11] it was 22400 nM (active); in test [16], 12600 nM (active); in [17], 14100 nM (active). Moreover, in test [5], the result was inactive. Besides, the figures for the max response in [7] and in [9] were -21.5% and -29%, respectively.
Consider `C[C@@H]1CN(Cc2ccc(F)cc2)CCN1C(=O)COc1ccc(Cl)cc1NC(N)=O`, for which the Potency entry in [1], in [2], in [3], in test [4], in test [6] and in test [15] was “inactive” each time. Also, the Potency entry in test [18] was “inactive”. For the same compound, the outcome in test [5] was inactive. Also, the Potency in [7] was 731 nM (active); in [8], 1300 nM (active); in [11] it was 2510 nM (active); in test [16], 8910 nM (active). The max response in test [9] was -27%.
On to `C=C1[C@@H](C)C2[C@H](Cc3ccccc3)NC(=O)[C@@]23C(/C=C/C[C@H](C)C[C@@](C)(O)/C=C/[C@@H]3OC(C)=O)[C@@H]1O` (some centres not stated), for which the Potency result in [1], in [2], in test [3], in [6], in test [11] and in test [13] was “inactive” in each case. Moreover, the Potency result in test [14] is “inactive”. Besides, the Potency in test [20] is 817 nM (active); in [7], 461 nM (active); in [8] it was 731 nM (active); in [9], 130 nM (active); in [17] it was 3980 nM (active). Besides, the call in [5] was inactive.
`C=CCN1CCC2(C)c3cc(O)ccc3C[C@H]1[C@H]2C`: the Potency entry in test [1], in [2], in [20], in test [4], in test [6] and in test [11] was “inactive” each time. Moreover, the Potency entry in [12], in test [13], in [14], in test [15], in test [16] and in test [17] was “inactive” in each case. For the same compound, the Potency entry in test [18] and in test [19] was “inactive” throughout. Also, the call in test [5] was inactive. For the same compound, the max response in test [7] was -1.35%; in [8] it was -5.37%; in test [9], -10.4%; in [10], 1.43%.
`CC1=CC2(O)/C=C/C(C)(O)C(O)C(O)/C=C/C(=O)OC23C(=O)NC(CC(C)C)C3C1C` (configuration not stated): the Potency entry in test [2], in [20], in test [3], in [4], in test [6] and in [11] was “inactive” in each case. Further, the Potency entry in [12], in test [13], in [14], in [15], in test [16] and in [17] was “inactive” each time. Moreover, the Potency result in test [18] and in [19] was “inactive” each time. Besides, the compound was classed as inactive in test [5] and in test [9]. Besides, the max response is -1.26% in [7], -8.27% in test [8] and 0.398% in [10].
With `C[C@H]1O[C@@H](O[C@H]2CC[C@]3(CO)C4CC[C@]5(C)[C@@H](C6=CC(=O)OC6)CC[C@]5(O)[C@@H]4CC[C@H]3C2)[C@H](O)[C@H](O)[C@@H]1O[C@@H]1O[C@H](CO)[C@@H](O)[C@H](O)[C@H]1O` (some centres not stated), the Potency entry in test [2], in test [3], in test [4] and in [6] was “inactive” in each case. Also, the Potency in test [20] was 608 nM (active); in [7], 1220 nM (active); in test [8] it was 1530 nM (active); in test [9], 5440 nM (active); in [11], 1120 nM (active); in test [12], 6310 nM (active). Also, the Potency in test [13] is 3550 nM (active); in test [14], 3160 nM (active); in test [17], 3160 nM (active); in test [18] it was 2820 nM (active); in [19], 1120 nM (active). The outcome in test [5] was inactive. The max response in [10] is -2.67%.
